Assay results published in PubChem BioAssay (NCI).
About 83,000 compounds went through this panel and 20% of them were active in at least one assay; those are over-represented in the sample as a whole.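 A percent growth of 40 corresponds to 60% growth inhibition; 0 means no net growth; -100 means all cells died. Active threshold: below 10.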 Unmarked numbers belong to inactive results. Active and inactive are the calls of the source.

Legend:
Assay in all cases: NCI-60 one-dose screen, 48 h (100 = growth as untreated, 0 = no growth, -100 = all killed)
[1] = system: SK-MEL-2 melanoma; details: 10 µM unless noted
[2] = system: EKVX NSCLC; details: 10 µM unless noted
[3] = system: SN12C renal; details: 10 µM unless noted
[4] = system: UO-31 renal; details: 10 µM unless noted
[5] = system: TK-10 renal; details: 10 µM unless noted
[6] = system: ACHN renal; details: 10 µM unless noted
[7] = system: CAKI-1 renal; details: 10 µM unless noted
[8] = system: A498 renal; details: 10 µM unless noted
[9] = system: CCRF-CEM leukemia; details: 10 µM unless noted
[10] = system: SR leukemia; details: 10 µM unless noted
[11] = system: RPMI-8226 leukemia; details: 10 µM unless noted
[12] = system: OVCAR-8 ovarian; details: 10 µM unless noted
[13] = system: OVCAR-5 ovarian; details: 10 µM unless noted
[14] = system: OVCAR-4 ovarian; details: 10 µM unless noted
[15] = system: SK-OV-3 ovarian; details: 10 µM unless noted
[16] = system: IGROV1 ovarian; details: 10 µM unless noted
[17] = system: OVCAR-3 ovarian; details: 10 µM unless noted
[18] = system: HS 578T breast; details: 10 µM
[19] = system: NCI/ADR-RES ovarian; details: 10 µM unless noted
[20] = system: MOLT-4 leukemia; details: 10 µM unless noted

SMILES	growth [1]	growth [2]	growth [3]	growth [4]	growth [5]	growth [6]	growth [7]	growth [8]	growth [9] [%]	growth [10]	growth [11]	growth [12]	growth [13]	growth [14]	growth [15]	growth [16]	growth [17]	growth [18]	growth [19]	growth [20]
Nc1nc(N)c2cc(Sc3ccc(Cl)cc3)ccc2n1	50.7%	33.6%	29.7%	21.6%	43%	23%	13.5%	63.6%	41.5	7.93% (active)	20.1%	34.8%	39.4%	70.2%	59.7%	22.9%	25.7%	45.4%	36.2%	
CN=C1C=C/C(=N/N=c2/ccn(O)cc2C)C=C1C	97.6%	87.4%	90%	77.6%	118%	93.8%	93.9%	96%		90.5%	77.1%	94.2%	83.2%	97.5%	102%	129%	117%	110%	97.4%	89.1%
CC1CN(CCCOC(=O)Nc2ccc(Cl)cc2)CCN1C(C)(C)C (stereo not given)	112%	96.9%	113%	82.9%	99.8%	133%	89.8%	95.2%	90.3		100%	104%	105%	111%	93.8%	100%	104%	116%	99.6%	
Clc1ccccc1Nc1nnc(-c2ccncc2)s1	107%	91.7%	86%	90.7%	111%	104%	90.5%	92.1%	96		89.2%	100%	107%	94.5%	105%	101%	110%	94.9%	102%	93.4%
CCN(CC)c1ccc(C(=N)c2ccc(N(C)C)cc2)cc1	-4.95% (active)	15.2%	24.8%	8.99% (active)	31.4%	30.1%	-19.9% (active)	-20.1% (active)	21.7		6.17% (active)	11.9%	16.8%	21.4%	14.4%	4.79% (active)	-12.6% (active)	-31% (active)	-31.1% (active)	
O=C1c2ccccc2C(=O)c2c1oc1ccc3ccccc3c21	101%	72.6%	83.2%	61%	169%	79.4%	90.3%	88.5%	94.8	60.8%	75.9%	88.2%	130%	34.1%	114%	80.2%	39.4%	85.7%	79.4%	
COc1cccc(CC(C)=C(c2ccc(OCCCN(C)C)cc2)c2ccc(OCCCN(C)C)cc2)c1	-76.5% (active)	-83.9% (active)	-84.7% (active)	-97.8% (active)	-93% (active)	-98.3% (active)	-97.7% (active)	18.6%		-49.1% (active)	-53.9% (active)	-78.7% (active)	-86.5% (active)	-22.2% (active)	-88.6% (active)	-82.6% (active)	-89.9% (active)	-41.4% (active)	-70% (active)	-61.4% (active)
COc1ccc(/C(=C\c2ccc3c(c2)OCO3)C(=O)Nc2nc3ccccc3s2)cc1	95.2%	102%	98.3%	91.9%	104%	96.6%	91.4%	99.9%	95.4	81.7%	94.5%	102%	93.6%	101%	97.8%	103%	98.5%	110%	100%	
